Pf Dd2 growth – Plasmodium falciparum Dd2 growth inhibition | P. falciparum Dd2 growth, SYBR Green, 72 h | Potency, µM (series often up to 28.9 µM), without a hit: at the top dose activity, negative = inhibition, hits mostly inhibitors | 120,000 tested, 4.3% active; active = well fitted inhibition curve with a large enough effect;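 note: plate controls were DMSO vehicle for no effect and reference drug for full effect; nearly all actives have a fitted effect of over 65% in size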
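Infected erythrocytes (Dd2, 0.3% parasitemia, 2.5% hematocrit final) are added to compound in RPMI-1640/Albumax II medium, grown 72 h at 37C in low oxygen, then lysed with saponin/Triton-X containing SYBR Green and read by fluorescence.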
* hit, by the source's call; i = inactive; [ ] = remark or other dose. The sample as a whole holds a higher share of hits than the screen did. Potency is the fitted concentration of half-maximal effect.

SMILES	Pf Dd2 growth
CCOc1ccc(-c2cccc3c2CCNC3)cc1C(N)=O	-4%
COc1ccc(NC(=O)N2CCc3c(C(=O)NC(C)C)cccc32)cc1	-7%
O=C(O)CCCC(=O)N1C[C@@H]2C[C@H](C1)c1ccc(-c3ccc(Cl)cc3)c(=O)n1C2	19%[44.1 µM]
CCNC(=O)N[C@H]1[C@H](O)[C@@H](N(C)CCN(C)C)[C@@H]2OC[C@H]1O2	i
CCC(=O)Nc1ccc2nc(SCCOc3cccc(C)c3)sc2c1	i
COc1ccc(CN2CCC3(CC2)NCc2ccccc2NC3=O)cc1	-20%
O=C(c1ccc2c(c1)N(Cc1ccc(Cl)cc1)C(=O)c1ccccc1S2=O)N1CCOCC1 (configuration not stated)	1%
Cc1ccc(-n2ncc(C(=O)NCCCN3CCc4ccccc4C3)c2C2CCN(C(=O)OC(C)(C)C)CC2)c(C)c1	7.1µM*
COc1ccccc1CCC(=O)N1CCC2(CC1)N=C(c1cccc(Br)c1)NO2	i
COCC(=O)NC[C@H]1C[C@@H]2CCN1C[C@@H]2c1cc(-c2ccccc2)nc(C)n1	i
O=C1OC[C@@H]2CCN(Cc3ccc4c(c3)OCO4)Cc3ccc(F)cc3N12	i
O=C1CC(c2ccccc2)N(Cc2ccccn2)CCCCCN1 (configuration not stated)	-17%
Cc1ccc(S(=O)(=O)c2cn(Cc3ccccc3)c3cc(N4CCCC4)c(F)cc3c2=O)cc1C	10µM*
COc1cccc(S(=O)(=O)N2CCn3c(nnc3-c3ccncc3)C2)c1	10%
COC(=O)c1cc2sccc2n1Cc1ccccc1	31%
COc1cc(NC(=O)Cn2ccn(Cc3ccccc3OC)c(=O)c2=O)cc(OC)c1	34%
Cc1ncccc1C(=O)N1[C@H]2CC[C@@H]1c1cnc(-c3ccc(F)cc3)nc1C2	-3%
Cc1ccsc1C(=O)N1CCC(c2nc(C3CCOCC3)no2)CC1	3%
CCn1cc(S(=O)(=O)c2ccc(C)cc2C)c(=O)c2cc(F)c(N3CCCCC3)cc21	11µM*
O=C(Cc1ccsc1)Nc1ccc2c(N3CCCC3)ncnc2c1	5µM*
COCCOc1ccc2c(n1)CCN(C(=O)Nc1ccc(C)c(C)c1)C2	-21%
COc1ccc(O)c(CN2CCCC(Nc3ccc(F)cc3)C2)c1 (configuration not stated)	2.8µM*
CCOC(=O)CCNC(=O)N1CCC(OC2CCN(Cc3ccccc3)CC2)CC1	37%
CN(C)c1ccc(C(=O)N2CCC3(CC2)N=C(c2cccc(Br)c2)NO3)cc1	37%
O=C1Nc2ccccc2CC12CCCN(CC1CCCCC1)C2 (configuration not stated)	-21%
SMILES	Pf Dd2 growth
O=C(Nc1ccccc1)N1CCC(Oc2ccccc2-c2nc(-c3ccccc3)no2)C1 (configuration not stated)	-5%
C#C[C@H]1CN2CC[C@H]1C[C@@H]2COC(=O)Nc1ccc(C(C)(C)C)cc1	-15%[44.1 µM]
CN1CC2(CCCN(C(=O)c3conc3-c3ccccc3)CC2)OC1=O (configuration not stated)	-1%
Cc1cccc(CN2C[C@@H]3C(=O)N(CCCN4CCCC4=O)C(=O)[C@@H]3C2)c1	143%
Cc1ccc(-c2cccc(CN3C4CCC3CN(C(C)C)C4)c2)c(C)c1	10µM*
C#C[C@H]1CN2CC[C@H]1C[C@@H]2COC(=O)Nc1ccc(Br)cc1	i
CCC1CCCCN1CCCNC(=O)c1ccc2c(c1)sc1nc(-c3ccc(F)cc3)cn12 (configuration not stated)	1µM*
O=C(Cc1n[nH]c(=O)c2ccccc12)NC1CCCc2c1[nH]c1ccccc21 (configuration not stated)	-17%
O=C1NCCCCCCN(C(=O)c2cnccn2)[C@H]2CCC[C@@H]12	2%
O=C(NCc1cccnc1)C1CCC(=O)N(CCCN2CCCC2=O)C1 (configuration not stated)	-1%
CCOc1ccccc1NC(=O)Cn1c(=O)n(Cc2ccco2)c(=O)c2cccnc21	11µM*
Cn1ncc2c(C(=O)NCCc3ccc(Cl)cc3)cc(-c3ccc(Cl)cc3Cl)nc21	16%
CC1(C)N=C(c2ccccc2)C(=O)N1CC(N)=O	55%
Cc1ccc(-c2cn3c(n2)CO[C@@H](CNCc2ccc(Cl)cc2)C3)cc1	i
O=C(c1ccccc1)N1CCn2c(nn(-c3ccc(F)cc3F)c2=O)C1	5%
O=C(c1cccc(=O)[nH]1)N1CCCC(c2n[nH]c(=O)n2-c2ccccc2)C1 (configuration not stated)	15%
Cc1cn2nc(C(=O)N3CCC(NC(=O)c4ccc(C)c(C)c4)CC3)cc2c(=O)[nH]1	-1%
CC[C@H]1CN(S(=O)(=O)c2ccccc2)CC[C@H]1CC(=O)O	-3%[44.1 µM]
Cc1ccc(NC(=O)CN2C(=O)CCSc3ccc(S(=O)(=O)N4CCCC4)cc32)cc1C	13%
CN(C)C(=O)c1ccnc2[nH]ccc12	15%[44.1 µM]
